Laboratory results published in PubChem BioAssay AID493243 (Broad Institute, 2011).
Active and inactive are the calls of the source. No rule for the calls is given here.

Assay: compounds quenching green fluorescent protein signal – biochemical, plate reader, dry powder, artefact control, dose response (AID 493243)
Settings: GFP fluorescence counter-screen

Q: With CCn1nc(/C=C/c2ccccc2)nc2c(=O)n(C)c(=O)nc1-2 as the molecule, how does the AC50 read?
A: 221 nM (active)
